Compounds with a hit are over-represented: about 7.4% of the library has one in this group of screens.
SMN2 splice up – SMN2 splice variant enhancement; Potency, µM (doses to about 46.1 µM), for inactives: at the highest dose activity change, positive = activation, usual class: activators; 210,000 compounds, 2.8% hits; HEK293 SMN2-luciferase splicing reporter, luminescence, 30-36 h; further: % of control where 0% means no effect; nearly all actives have a fitted effect of over 55% in size
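HEK293 cells carry an SMN2 minigene-luciferase reporter in which exon 7 inclusion puts luciferase in frame. Cells were seeded at 2000 cells/well, attached for 10-12 hours, then exposed to compounds for 30-36 hours at 37C before ONE-Glo luminescence.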
NPC1 prom act – activators of NPC1 promoter; Huh7 NPC1 promoter luciferase reporter, 24 h; Potency, µM (highest dose often 9.22 µM), inactives show at the highest dose activation, actives largely listed as activators; 320,000 compounds, 2.4% hits; AID 485313; further: % of control where 0% means no effect; nearly all actives have a fitted effect of over 60% in size
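In 1536-well qHTS, Huh7 cells harboring an NPC1 promoter–luciferase construct received compound for 24 h; activation was quantified by luminescence following luciferase reagent addition.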
FLuc counter – counter-screen for miR-21 project: firefly luciferase inhibitors or activators | P08659 | purified FLuc, Km substrates, luminescence inhibition | Potency, µM (highest dose often 57.5 µM), for inactives: at the top dose activity change, negative = inhibition, most hits filed as inhibitors | 360,000 compounds, 6.9% hits | AID 588342;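 further: plate controls were vehicle for no effect and reference inhibitor for full effect; nearly all actives have a fitted effect of over 55% in size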
Target sequence (P08659 whole entry, looked up): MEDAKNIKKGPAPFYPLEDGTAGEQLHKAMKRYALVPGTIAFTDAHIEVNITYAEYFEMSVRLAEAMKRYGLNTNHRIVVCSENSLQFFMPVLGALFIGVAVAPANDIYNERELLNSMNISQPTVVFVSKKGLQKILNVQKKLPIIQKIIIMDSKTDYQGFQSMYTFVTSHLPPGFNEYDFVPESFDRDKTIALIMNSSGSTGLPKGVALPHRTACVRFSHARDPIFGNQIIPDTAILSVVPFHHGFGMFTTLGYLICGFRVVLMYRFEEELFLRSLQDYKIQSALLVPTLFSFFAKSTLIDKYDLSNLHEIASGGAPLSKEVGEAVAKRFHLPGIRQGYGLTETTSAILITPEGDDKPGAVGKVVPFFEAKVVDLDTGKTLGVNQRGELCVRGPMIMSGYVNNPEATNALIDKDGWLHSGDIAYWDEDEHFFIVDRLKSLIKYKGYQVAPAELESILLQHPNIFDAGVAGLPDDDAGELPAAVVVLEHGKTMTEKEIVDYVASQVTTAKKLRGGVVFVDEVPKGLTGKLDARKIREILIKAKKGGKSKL
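Biochemical qHTS of compounds, final roughly 60 µM downward over six points, against 10 nM purified firefly luciferase using Km concentrations of substrates (10 uM D-luciferin, 10 uM ATP) in Tris acetate pH 7.5 buffer; luminescence output.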
ELG1 genotox – genotoxicity induction in ELG1-luciferase HEK293T cells. HEK293T ELG1-luciferase reporter, luminescence, 16 h. Potency, µM (titrated, usually from 46 µM), without a hit: at the highest dose activity change, positive = activation, actives largely listed as activators. 330,000 compounds, 1.3% hits; further: % of control where 0% means no effect; nearly all actives have a fitted effect of over 60% in size
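Reporter readout depends on ELG1 protein level, which increases with genetic stress. After 16 hr compound exposure at 37 °C, luciferase activity was quantified using ONE-Glo.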
Rab9 prom act – activates the Rab9 promoter; 320,000 compounds, 2.8% hits; Potency, µM (top dose mostly 9.22 µM), for the others: at the highest dose activation, negative = inhibition, usual class: activators; AID 485297; Huh7 Rab9 promoter-luciferase reporter, luminescence, 24 h; further: % of control where 0% means no effect; nearly all actives have a fitted effect of over 60% in size
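Rab9 promoter-driven luciferase in stably transfected Huh7 cells; 1500 cells/well rested 2 h, exposed to compound in DMSO for 24 h at 37 °C, 5% CO2. Luminescence read 10 min after adding luciferase reagent at ambient temperature.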
The depositor's hits bear a star; ? = inconclusive; . = not tested or not shown; [ ] = remark or other dose. The call rests on the fitted dose curve; in most records, active means well fitted curve in the direction sought with a large enough effect; inconclusive means small, poorly fitted or top-dose-only effect, or another doubt; inactive means no such curve, though single readings can be large; an effect the other way counts as inactive or inconclusive. Potency means the concentration at half of the fitted maximal effect.

SMILES | SMN2 splice up | NPC1 prom act | FLuc counter | ELG1 genotox | Rab9 prom act
CC1(c2ccccc2)CC(c2ccccc2)=Nc2ccccc2N1 (stereo not drawn) | . | 3% | -17% | 11% | -1%
O=C1OC(c2ccc3c(c2)OCO3)N(C(=O)c2ccc(Cl)c(Cl)c2)c2ccccc21 (stereo not drawn) | 13µM* | ? | -1% | ? | 3.2µM*
O=C(CN(Cc1ccccc1)S(=O)(=O)c1ccc(F)cc1)NCc1cccnc1 | . | 1% | 2% | -12% | -1%
NC(=O)c1ccsc1NC(=O)COC(=O)/C=C/c1ccccc1[N+](=O)[O-] | . | . | . | 1% | .
Cc1cc(OCc2cc(C(=O)N(C)C3CCOC3)no2)cc(C)c1Cl (stereo not drawn) | . | 3.2µM* | 6µM* | ? | 1.8µM*
Cc1cccc(-c2nnc(NC(=O)c3cccs3)s2)c1 | ? | 27% | 7.6µM* | 10% | 20%
NC(=S)n1[nH]c(-c2ccc([N+](=O)[O-])cc2)c(N=Nc2ccc(Cl)cc2)c1=O | -47% | -40% | -13% | -10% | -53%
Cc1ccc(Nc2cc(C)c3c(O)cccc3n2)cc1C | . | ? | 9.5µM* | ? | ?
Cc1cccc(CC(=O)N2CCCC2)c1 | . | -3% | -1% | 4% | -1%
CS(=O)(=O)N1CCC(Oc2ccccc2C(=O)N2CCN(CC3CC3)CC2)CC1 | -5% | -1% | 1% | 1% | -2%
CC1(C)CC(=O)C2=C(C1)Nc1ccccc1NC2 | 5% | 0% | -2% | 0% | -1%
Cc1cc(C(=O)O)c(C)n1-c1ccccc1 | -10% | 4% | 5% | 1% | -1%
COc1cccc(OC)c1C(=O)Nc1ccc2c(c1)Cc1ccccc1-2 | . | 25% | ? | 17% | ?
CC(C)c1ccc2[nH]c(O)c(N=NC(=O)c3cccc(S(=O)(=O)Nc4ccccc4Cl)c3)c2c1 | -2% | 9% | -7% | 9% | 25%
NNC(=O)c1cc2cc3ccccc3nc2s1 | 1% | 8% | 21µM* | -1% | 26%
Oc1ccccc1CNc1ccc(OC(F)(F)F)cc1 | . | 13% | ? | 9% | ?
CSCCC(NC(=O)COc1ccccc1)C(=O)N(C)Cc1ccc(SC)cc1 (stereo not drawn) | . | -2% | -1% | -9% | 1%
CCCc1cc(=O)oc2cc(C)cc(OCC(=O)Nc3ccccn3)c12 | . | -3% | 4% | 1% | 12%
COc1ccc(C(=O)N2CCN(CCc3ccccc3)CC2)cc1[N+](=O)[O-] | . | 0% | 4% | -5% | 3%
COc1cccc(NC(=O)COC(=O)c2ccco2)c1 | -7% | 1% | ? | 0% | 2%
CCC1CCc2c(sc(NC(=O)c3ccoc3C)c2C(N)=O)C1 (stereo not drawn) | ? | -3% | 6.7µM* | ? | 21%
Cc1ccc2c(c1)C(c1ccccc1)CC(=O)O2 (stereo not drawn) | . | -3% | -1% | -1% | 2%
COc1cc(C(=S)N2CCCC2)ccc1OCc1ccc(C)cc1 | . | ? | ? | 21µM* | ?
O=C(NCCc1ccccc1)c1ccc(CSc2nc3cccnc3n2Cc2ccccc2F)cc1 | . | . | -12% | . | .
CC(=O)Nc1ccc(SCCCC(=O)c2ccccc2)cc1 | . | ? | 24µM* | ? | ?
SMILES | SMN2 splice up | NPC1 prom act | FLuc counter | ELG1 genotox | Rab9 prom act
COc1ccc2nc(SCC(=O)N(C)C3CCCCC3)[nH]c2c1 | . | -2% | ? | -2% | 2%
CCCc1cc(=O)[nH]c(SCCOc2ccc(OCC)cc2)n1 | 4% | 0% | 0% | -9% | 1%
O=C(Nc1ccc2c(c1)OCCO2)C1CCC1 | 14% | 12% | 1%[2.3 µM] | 10% | 1%
Cc1ccc(/C=C2/Sc3ccccc3N(CC(=O)NCC3CCCO3)C2=O)cc1 (stereo not drawn) | . | -1% | ? | -9% | -1%
CCc1cccc(NC(=O)c2coc(=O)c3ccccc23)c1 | 12% | . | 11µM* | . | .
Cc1ccc(-c2cc(C(=O)NCc3ccccn3)no2)cc1 | 28µM* | ? | 17µM* | 13µM* | ?
Cc1nc(C)c(C(=O)OCC(=O)NCCc2ccc(F)cc2)s1 | . | -3% | 2% | -4% | -9%
O=[N+]([O-])c1ccc(/C=N/Nc2nc3ccccc3o2)cc1 | . | 2µM* | -21% | ? | 2µM*
CCN(C(=O)Cn1ncc2c(=O)oc3ccccc3c21)c1ccccc1F | 7% | . | -8% | . | .
Oc1ccc(-c2nc3cnccn3c2Nc2ccc3c(c2)OCCO3)cc1 | 15% | 9% | -1% | 16% | -9%
CC(/C=N/NC(=O)c1ccncc1)=C\c1ccc(C(C)C)cc1 | . | 28% | ? | 0% | 2.8µM*
CSc1nc2ccc(NC(=O)C3=NN(c4ccccc4)C(=O)CC3)cc2s1 | ? | 6% | 19µM* | 0% | 0%
CC(=O)Nc1ccc2c(c1)N(S(=O)(=O)c1cccs1)CCC2 | . | -1% | 1% | ? | -5%
CC(C)[C@H](NC(=O)CNC(=O)OC(C)(C)C)C(=O)N[C@H](C=O)C(C)C | -9% | . | . | . | .
Cc1cc(C)n2cc(COc3ccc4ccccc4c3)nc2n1 | 13µM* | 1.8µM* | 2.4µM* | ? | 1.1µM*
COc1cc(O)c2c(c1)OC(C)(C)CC2=O | -8% | -1% | -2% | -1% | -4%
O=C(/C=C/Nc1ccc(F)cc1Br)c1ccccc1 | -45% | 0.5µM* | 0.085µM* | 0.16µM* | 0.11µM*
COc1cccc(NC(=O)C(=O)NCCC2CCCCN2S(=O)(=O)c2cccs2)c1 (stereo not drawn) | . | 11% | 11µM* | 1% | 29%
COc1cccc2c1CCc1c-2nc2ccccc2c1C(=O)O | . | ? | 0.95µM* | ? | ?
C=CCN1C(=O)S/C(=C/c2ccsc2)C1=O | -7% | 2% | 19µM* | ? | 16%
CCN(CC)CCN1C(=O)C2C(C(=O)Nc3cc(C)cc(C)c3)C3C=CC2(O3)C1C(=O)NC1CCCCC1 (stereo not drawn) | . | -2% | 2% | 11% | -1%
CCNC(=O)c1ccc(NS(=O)(=O)c2ccc3[nH]c(=O)[nH]c3c2)cc1 | . | 2.2µM* | 15µM* | 7.3µM* | 3.5µM*
O=C(CSc1cn(CCNC(=O)c2ccccc2F)c2ccccc12)Nc1ccc(F)cc1 | -9% | . | -18% | . | .
N#CCCn1cc(/C=C(\C#N)c2nc3ccccc3s2)c(-c2ccc(F)cc2)n1 | -8% | -25% | -2% | 6% | 1%
